Sampled rows, rich in hits. Any-hit rate of the full collection: about 1.6%.
KCNQ2 block: KCNQ2 (rat) channel inhibition; CHO-K1 KCNQ2, FluxOR thallium flux, 20 min; active compounds read low; 310,000 tested, 1.1% active; AID 2156; B-score at 10 µM;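 active means fluorescence ratio B-score at most minus 3 library SDs, with starting brightness B-score within 2 library SDs, cut at about -5.5 in these data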
KCNQ2 enhance: KCNQ2 (rat) channel potentiation. O88943. 310,000 tested, 0.54% active. CHO-K1 KCNQ2, FluxOR thallium flux fluorescence; active compounds read high. B-score at 10 µM;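 active means fluorescence ratio B-score at least 3 SD of library B-scores, with initial fluorescence B-score within 3 of them, cut at about 5.3 in these data; same plate scores as AID 2156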;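 further: B-score of peak minus minimum over baseline fluorescence ratio after K+ and Tl+ stimulus; positive B-score means potentiation of KCNQ2 with more thallium influx and brighter signal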
Kir21 confirm: confirmation of mouse Kir2.1 potassium channel inhibitors; shares compounds with KCNQ2 enhance; Kir2.1-expressing cells, FluxOR thallium flux fluorescence; active compounds read low; Tl flux remaining, % of negative control (active compounds read low), % at 10 µM; 2,300 tested, 41% active; AID 2032;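 active means Primary-screen hit whose thallium flux fell at least 3 control SD below untreated wells in both duplicates, with normal baseline fluorescence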;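 further: 0% = blank wells without stimulus and 100% = stimulated no-compound controls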
Target sequence (P35561 whole entry, looked up): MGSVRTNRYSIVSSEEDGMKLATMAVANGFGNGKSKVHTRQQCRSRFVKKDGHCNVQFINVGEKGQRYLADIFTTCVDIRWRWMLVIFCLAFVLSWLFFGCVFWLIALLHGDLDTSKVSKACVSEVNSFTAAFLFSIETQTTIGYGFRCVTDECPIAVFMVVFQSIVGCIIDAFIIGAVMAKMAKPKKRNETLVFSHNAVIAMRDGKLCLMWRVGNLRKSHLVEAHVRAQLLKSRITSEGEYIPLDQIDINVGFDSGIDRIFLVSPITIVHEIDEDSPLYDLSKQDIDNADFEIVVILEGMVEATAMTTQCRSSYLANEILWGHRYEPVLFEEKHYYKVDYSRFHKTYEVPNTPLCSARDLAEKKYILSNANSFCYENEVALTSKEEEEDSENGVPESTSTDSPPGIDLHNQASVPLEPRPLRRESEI
HEK293 ctr: parental HEK293 activity in Kir2.1 inhibitor counter-screen | shares compounds with KCNQ2 enhance | parental HEK293 cells, FluxOR thallium flux fluorescence; 0% = unstimulated blank wells | FluxOR signal as % of negative control (100 = no effect), % at 10 µM | 2,300 tested, 19% active;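 active means dye signal at least 3 control SD above or below untreated wells in both duplicates, raw fluorescence within 3, either direction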;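 further: percent is based on the flux ratio of peak minus minimum fluorescence over baseline F0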
CHO-K1 ctr: parental CHO-K1 activity in KCNQ2 potentiator counter-screen. parental CHO-K1 cells, FluxOR thallium flux fluorescence; zero = vehicle mean+3SD, 100% = vehicle-minus-blank window. 1,200 tested, 43% active. shares compounds with KCNQ2 enhance. activity increase over 3SD of controls, % at 10 µM;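 active means signal rise of at least 3 SD above the untreated control mean, in both duplicate wells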;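 further: counter screen of KCNQ2 potentiator hits so any rise reflects channel-independent effects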
KCNQ1 sel pot: tests whether KCNQ2 potentiators also act on human KCNQ1; shares compounds with KCNQ2 enhance; CHO KCNQ1 stable, FluxOR thallium flux fluorescence; beyond 3SD, as % of vehicle-control signal; activation over 3SD threshold, % at 10 µM; 1,200 tested, 28% active; AID 2283;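 active means fluorescence ratio rise of at least 3 SD of vehicle wells above their mean, in both replicate wells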;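 further: 0% = vehicle mean plus 3 SD and 100% = vehicle minus unstimulated blank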
KCNQ2 pot conf: confirmation of rat KCNQ2 potassium channel potentiators; shares compounds with KCNQ2 enhance; CHO-KCNQ2 cells, FluxOR thallium flux fluorescence; potentiation, less the hit threshold, % at 10 µM; 1,200 tested, 68% active;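 active means fluorescence ratio rising 3 SD or more over the vehicle control mean in both replicates, plus primary screen hit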;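 further: peak minus minimum thallium fluorescence divided by baseline after K/Tl stimulus; 0% = vehicle mean plus 3 SD and 100% = vehicle minus unstimulated blank difference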
Kir2-1 sel: tests whether KCNQ2 potentiators also affect mouse Kir2.1; HEK293 Kir2.1, FluxOR thallium flux fluorescence; 1,200 tested, 2% active; shares compounds with KCNQ2 enhance; AID 2345; activity over 3SD threshold, % at 10 µM;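 active means fluorescence ratio rise of at least 3 SD above the vehicle-control mean, seen in both replicates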;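 further: 0% = vehicle mean plus 3 SD and 100% = vehicle minus no-stimulus blank window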
KCNQ2 W236L pot: potentiates the retigabine-insensitive rat KCNQ2 W236L mutant channel. shares compounds with KCNQ2 enhance. CHO KCNQ2-W236L, automated patch clamp current. current increase over 3SD of negative controls (%), active compounds read high, % at 25 µM. 940 tested, 10% active. AID 2558;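 active means current increase at least 3 SD of the untreated controls above them in both duplicate recordings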
* marks the source's active call; other numbers are inactive results.

How did FC(F)(F)Oc1ccc(Nc2nc(N3CCOCC3)nc(N3CCOCC3)n2)cc1 do in these assays?
KCNQ2 block: inactive; KCNQ2 enhance: 0.29

Results for CCn1c(CSCc2ccc(F)cc2)nnc1SCC(=O)NCc1ccccc1 ?
KCNQ2 block: inactive

Results for COc1cccc(C(=O)OCC(=O)NCCCc2ccccc2)c1 ?
KCNQ2 block: inactive

Results for CC12CCC(=O)N1C(C(=O)Nc1cc(C(F)(F)F)ccc1N1CCOCC1)CS2 (stereo not given) ?
KCNQ2 block: inactive

Results for CCOC(=O)CNC(c1ccccc1)c1cc(Br)ccc1NC(C)=O (stereo not given) ?
KCNQ2 block: inactive

Results for COc1cc(CNC2CCCC2)cc(Cl)c1OCc1ccccc1Cl ?
KCNQ2 block: inactive; Kir21 confirm: 31%*; HEK293 ctr: inactive

How did CCSc1nnc(NC(=O)c2nc(S(=O)(=O)Cc3ccc(F)cc3)ncc2Cl)s1 do in these assays?
KCNQ2 block: inactive; KCNQ2 enhance: 10*; CHO-K1 ctr: -21; KCNQ1 sel pot: -16; KCNQ2 pot conf: 49*; Kir2-1 sel: -65; KCNQ2 W236L pot: 11%*

What do the screens show for `O=C(NCc1ccc(F)cc1)Nc1ccc(Cl)cc1`?
KCNQ2 block: inactive; KCNQ2 enhance: 1.4

How did CCCCN(CCCC)C(=S)N/N=C/c1c(C)[nH]n(-c2ccccc2)c1=O do in these assays?
KCNQ2 block: inactive; KCNQ2 enhance: 6.7*; Kir21 confirm: inactive; HEK293 ctr: inactive; CHO-K1 ctr: 0.0*; KCNQ1 sel pot: -27; KCNQ2 pot conf: -30; Kir2-1 sel: -24

Results for CCN(CC)C(=O)C[n+]1cccc(C(N)=O)c1 ?
KCNQ2 block: inactive; KCNQ2 enhance: 0.64

What do the screens show for `O=C(COC(=O)C1CCC(=O)N1)Nc1ccc(Oc2ccccc2)cc1` (stereo not given)?
KCNQ2 block: inactive; KCNQ2 enhance: 7.6*; Kir21 confirm: inactive; HEK293 ctr: inactive; CHO-K1 ctr: 2.8*; KCNQ1 sel pot: -28; KCNQ2 pot conf: -13; Kir2-1 sel: -31

What do the screens show for `O=C(OC(C(=O)Nc1cc(Cl)cc(Cl)c1)c1ccccc1)C1=COCCO1` (stereo not given)?
KCNQ2 block: inactive

What do the screens show for `N/C(=N\OC(=O)CCC1CCCCC1)c1ccc([N+](=O)[O-])cc1`?
KCNQ2 block: inactive; KCNQ2 enhance: 0.03

How did CCn1c(COc2ccc(=O)n(-c3ccccc3)n2)nnc1SCc1ccc(C)cc1 do in these assays?
KCNQ2 block: inactive

How did COC(=O)CCC(=O)N1CCCC(CO)(Cc2ccccc2C)C1 (stereo not given) do in these assays?
KCNQ2 block: inactive; KCNQ2 enhance: 0.29

Results for CCC(C)Sc1ccc([C@@H]2[C@@H]3C(=O)N(C)C(=O)[C@@H]3[C@]3(C(=O)OC)CCCCN23)cc1 (stereo not given in full) ?
KCNQ2 block: inactive; KCNQ2 enhance: 1.1

Results for COc1ccc(CCN2CCCC(CN(C)Cc3cc(OC)ccc3OC)C2)cc1 (stereo not given) ?
KCNQ2 block: inactive; KCNQ2 enhance: 1.5

How did c1ccc(-c2ccc(CNC3CC3)cc2)cc1 do in these assays?
KCNQ2 block: inactive; KCNQ2 enhance: 1.2

Results for CC(C)CCNC(=O)COc1ccc(N(C)S(=O)(=O)c2ccc(F)cc2)cc1 ?
KCNQ2 block: inactive

What do the screens show for `Cc1nc2ccccc2c(=O)n1/N=C/c1ccco1`?
KCNQ2 block: inactive

Results for COc1ccccc1N=Nc1nc(-c2ccccc2)c(-c2ccccc2)[nH]1 ?
KCNQ2 block: inactive

What do the screens show for `COc1ccc(-c2nc(=S)[nH][nH]2)cc1OC`?
KCNQ2 block: inactive

What do the screens show for `COC(=O)COc1ccc(Oc2nc(SC)nc(N(C)C)n2)nn1`?
KCNQ2 block: inactive; KCNQ2 enhance: 1.3

What do the screens show for `CCOC(=O)c1cc(C)sc1N1C(=O)C2C3C=CC(C3)C2C1=O` (stereo not given)?
KCNQ2 block: inactive; KCNQ2 enhance: 0.28

Results for Cc1cccc(C)c1NC(=O)c1cnccn1 ?
KCNQ2 block: inactive; KCNQ2 enhance: 0.1

How did Cc1cccc(S(=O)(=O)c2c(N)n(-c3ccccc3)c3nc4ccccc4nc23)c1 do in these assays?
KCNQ2 block: inactive

What do the screens show for `COC(=O)CN1C(=O)Nc2ccc(Br)cc2C1c1ccccc1Cl` (stereo not given)?
KCNQ2 block: inactive; KCNQ2 enhance: 15*; Kir21 confirm: inactive; HEK293 ctr: inactive; CHO-K1 ctr: -14; KCNQ1 sel pot: active; KCNQ2 pot conf: 38*; Kir2-1 sel: -37; KCNQ2 W236L pot: 6.9%*

What do the screens show for `COc1ccc(C(=O)CC(c2ccccc2)C2C(=O)CCCC2=O)cc1` (stereo not given)?
KCNQ2 block: inactive; KCNQ2 enhance: 0.02

What do the screens show for `Cc1cccc(Nc2c3c(nc4ccccc24)CCC3)c1`?
KCNQ2 block: inactive; Kir21 confirm: 31%*; HEK293 ctr: inactive

How did O=C1ON=C(c2ccc(Cl)cc2)/C1=C/c1ccc(O)cc1 do in these assays?
KCNQ2 block: -7.4*; KCNQ2 enhance: -7.4; Kir21 confirm: 58%*; HEK293 ctr: inactive

Results for COC(=O)c1cn(NC(=O)CC2CCCCC2)c(=O)c2ccccc12 ?
KCNQ2 block: inactive; KCNQ2 enhance: 14*; Kir21 confirm: inactive; HEK293 ctr: inactive; CHO-K1 ctr: -10; KCNQ1 sel pot: -15; KCNQ2 pot conf: 75*; Kir2-1 sel: -31; KCNQ2 W236L pot: inactive

What do the screens show for `CCCCc1ccc(-c2ccc(C)cc2O)nc1`?
KCNQ2 block: inactive; KCNQ2 enhance: 3.3

How did O=C(c1ccc(S(=O)(=O)Nc2cccc(C(F)(F)F)c2)cc1)N1CCC1 do in these assays?
KCNQ2 block: inactive; KCNQ2 enhance: 0.45

How did O=C(c1ccco1)N1CCN(C(=O)C2CC(=O)N(c3ccccc3)C2)CC1 (stereo not given) do in these assays?
KCNQ2 block: inactive; KCNQ2 enhance: 0.61

What do the screens show for `CSC1=C(C#N)C(CC(C)C)C(C(C)=O)=C(C)N1` (stereo not given)?
KCNQ2 block: inactive; KCNQ2 enhance: 1.2; Kir21 confirm: 72%*; HEK293 ctr: inactive

Results for O=C(NCc1ccccc1)NC(=O)c1ccc(Cl)cc1 ?
KCNQ2 block: inactive; KCNQ2 enhance: 0.17

Assay outcomes from PubChem BioAssay.
